# TrxR1 inh: qHTS Assay for Inhibitors of Mammalian Selenoprotein Thioredoxin Reductase 1 (TrxR1): qHTS; Thioredoxin reductase 1, cytoplasmic (Rattus norvegicus), O89049; Potency, µM (highest dose often 114 µM), inactives show at the highest dose activity change, negative = inhibition, actives largely listed as inhibitors; recombinant rTrxR1, NADPH fluorescence consumption, selenite substrate; 390,000 compounds, 1% hits; AID 588453, 2011; further: potency means the concentration at half of the fitted maximal effect; on the % scale 0 is the no-effect control and ±100 the full control effect; nearly all actives have a fitted effect of over 65% in size
# Target sequence (O89049 whole entry, looked up): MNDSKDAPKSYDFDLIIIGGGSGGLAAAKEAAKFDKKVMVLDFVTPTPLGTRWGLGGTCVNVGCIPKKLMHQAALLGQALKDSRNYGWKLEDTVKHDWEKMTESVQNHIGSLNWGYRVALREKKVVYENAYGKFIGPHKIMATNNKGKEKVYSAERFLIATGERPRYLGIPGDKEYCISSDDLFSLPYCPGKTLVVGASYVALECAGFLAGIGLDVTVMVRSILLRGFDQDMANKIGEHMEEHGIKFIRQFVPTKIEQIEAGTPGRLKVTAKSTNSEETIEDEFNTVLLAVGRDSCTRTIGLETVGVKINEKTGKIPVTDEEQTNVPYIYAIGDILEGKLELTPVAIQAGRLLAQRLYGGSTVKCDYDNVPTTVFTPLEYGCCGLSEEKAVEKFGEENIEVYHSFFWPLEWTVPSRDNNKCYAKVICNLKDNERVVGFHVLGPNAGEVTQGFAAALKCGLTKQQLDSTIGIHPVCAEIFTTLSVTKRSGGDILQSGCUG
#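 Rat TrxR1 (90 nM in the dispensed reagent) was pre-reduced with 400 uM NADPH for 5 min at room temperature, then incubated with compound for 15 min. After 400 uM selenite was added, NADPH fluorescence (Ex 340/Em 450 nm) was followed for 8 min.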
# Pin1 inh: qHTS Assay to Find Inhibitors of Pin1. 390,000 compounds, 0.009% hits. Pin1 FP peptide displacement, HiFluor488, 10 min. Potency, µM (titrated, usually from 115 µM), for inactives: at the highest dose activity, negative = inhibition, hits mostly inhibitors. AID 504891, 2011; active means well fitted inhibition curve with a large enough effect in the polarisation, with a control signal flat, not every such curve was filed as active; inconclusive means small, poorly fitted or top-dose-only effect, or effect the other way, or a change in a side signal; inactive means no such curve, though single readings can be large or run the other way; the % refers to the polarisation; further: potency means the concentration at half of the fitted maximal effect; on the % scale 0 is the no-effect control and ±100 the full control effect
# Target sequence (Q13526 whole entry, looked up): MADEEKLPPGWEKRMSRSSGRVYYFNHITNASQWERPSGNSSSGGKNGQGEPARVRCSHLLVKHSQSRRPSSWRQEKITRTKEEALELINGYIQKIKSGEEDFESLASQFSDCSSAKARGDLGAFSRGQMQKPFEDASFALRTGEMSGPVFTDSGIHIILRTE
# N370S GC mod: qHTS Assay for Inhibitors and Activators of N370S glucocerebrosidase as a Potential Chaperone Treatment of Gaucher Disease; 330,000 compounds, 0.092% hits; Potency, µM (titrated, usually from 59.4 µM), for the others: at the top dose activity change, negative = inhibition, most hits filed as inhibitors; N370S GC spleen homogenate, 4MU-glucoside fluorescence; AID 2101, 2009;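 further: potency means the concentration at half of the fitted maximal effect; 0% = full enzyme activity and -100% = no enzyme basal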
# pAkt inh: HTS Assay for Inhibitors of Akt Phophorylation: Primary Screen | Neuro2A IGF-stimulated pAkt S473 HTRF, 20 min; hits give low values | activity change, % for hits at 50 µM | 360,000 compounds, 0.32% hits | AID 651550, 2012; in the data active means activity change below about -80%; inconclusive means mostly about -51% to -80%; further: on the % scale 0 is the no-effect control and ±100 the full control effect
#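 Neuro2A cells in DMEM with 0.5% FBS, overnight at 37 deg C, given compound at single 50 µM final, then IGF (6 nM final) for 20 min at 37 deg C. Lysed; phospho-Akt Ser473 by HTRF after 24 h, 665/615 ratio.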
# AT treatment: qHTS Assay for Identifying a Potential Treatment of Ataxia-Telangiectasia; F2112 A-T fibroblasts, KAP-1 phosphorylation AlphaLISA; neocarzinostatin DNA damage 30 min before lysis; 320,000 compounds, 0.19% hits; AID 485349, 2010; Potency, µM (doses to about 57.5 µM), for the others: top-dose activation, usual class: activators; further: potency means the concentration at half of the fitted maximal effect; % of control where 0% means no effect; nearly all actives have a fitted effect of over 45% in size
#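 ATM-like activity read as KAP-1 phosphorylation via AlphaLISA donor/acceptor antibody pairs after lysis and 6 hr at 25C. Cells were ATM-null patient fibroblasts (F2112, hTERT), dosed 60 min, then exposed to the DSB inducer NCS for 30 min.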
# TrxR1 substrate: qHTS Assay for Substrates of Mammalian Selenoprotein Thioredoxin Reductase 1 (TrxR1): qHTS | Potency, µM (series often up to 114 µM), for the others: at the highest dose activity change, negative = substrate turnover | purified TrxR1 substrate turnover, NADPH consumption readout | AID 588456, 2011 | 390,000 compounds, 0.01% hits | Thioredoxin reductase 1, cytoplasmic (Rattus norvegicus), O89049; further: potency means the concentration at half of the fitted maximal effect; on the % scale 0 is the no-effect control and ±100 the full control effect; nearly all actives have a fitted effect of over 50% in size
#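 Rat TrxR1, dispensed at 90 nM, was prereduced with 400 uM NADPH (final) for 5 min at ~22 deg C, then incubated with compound 15 min before 400 uM selenite. A first-read NADPH fluorescence drop versus no-compound background flagged substrates.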
# * marks the source's active call; other numbers are inactive results; i = inactive; ? = inconclusive; / = no result shown; ! = not active in a repeat; [ ] = remark or other dose. An excerpt weighted towards active compounds, which were near 1.4% of everything screened. Unless noted, the call rests on the fitted dose curve; in most records, active means well fitted curve in the direction sought with a large enough effect; inconclusive means small, poorly fitted or top-dose-only effect, or another doubt; inactive means no such curve, though single readings can be large; an effect the other way counts as inactive or inconclusive.
SMILES,TrxR1 inh,Pin1 inh,N370S GC mod,pAkt inh,AT treatment,TrxR1 substrate
COc1ccccc1NS(=O)(=O)c1ccc2c(c1)CCC(=O)N2,/,-6%,/,/,/,/
Cn1c(N)c(C(=O)COC(=O)C2CCC(C(C)(C)C)CC2)c(=O)n(C)c1=O (stereo not given),2%[57.1 µM],2%,20%,-108%*,-4%,1%[57.1 µM]
CSc1oc(-c2ccccc2)nc1S(=O)(=O)c1ccc(F)cc1,8%[57.1 µM],31%,21%,/,1%,2%[57.1 µM]
O=C(O)CCCN1C(=O)/C(=C/C=C/c2ccco2)SC1=S,35µM*,?,12%,i,4µM*,-23%
COC(=O)COc1ccc(C2Nc3c(Cl)ccc(C(=O)O)c3C3C=CCC32)cc1 (stereo not given),13µM*,/,-13%,i,-3%,11%
Cn1c(=S)n(C)c2ccccc21,13%,-10%,4%,i,-1%,1%
c1coc(-c2nc(-c3ccco3)c(-c3ccco3)nc2-c2ccco2)c1,2.8µM*,?,-16%,/,-2%,9%[57.1 µM]
O=S1(=O)N=C(Oc2ccccc2Cl)c2ccccc21,/,-5%[163 µM],/,/,/,/
Cc1ccc(S(=O)(=O)/N=C(\Sc2ccccc2)c2ccccc2)cc1,2.8µM*,-2%,-5%,i,15%,14%
CCOC(=O)N1CCN(Cc2ccc(O)c3ncccc23)CC1,13µM*,-1%,-2%,i,-1%,-1%[57.1 µM]
Cn1c(=NC(=O)C2CCN(S(=O)(=O)c3cccs3)CC2)sc2ccccc21,10%,0%,-17%,-91%*!,6%,2%
O=C(CNC(=O)c1cccnc1)c1ccc(F)cc1,0%,/,/,/,/,-1%
CCOC(=O)c1cnc2c(F)ccc(F)c2c1Sc1ccccc1,56µM*,?,19%,i,19%,-11%
CC(=O)c1ccc(NC(=S)NC(=O)/C=C/c2ccco2)cc1,?,?,-2%,i,-1%,-6%
COc1cc(-c2noc(C)c2C#Cc2ccc(N)cc2)cc(OC)c1OC,2%,6%,-16%,i,8%,0%
CC(=O)Nc1ccc(S(=O)(=O)N/N=C/c2ccc(C)o2)cc1,-27%,-3%,-5%,i,2%,-15%
Cc1cc(C)nc(S/C=C/C(=O)c2ccccc2F)n1,2µM*,23%,5%,i,-14%,11%[57.1 µM]
CCOc1cc(-c2nc3c(c(CC)nn3-c3ccccc3)c3cc(OC)c(OC)cc23)ccc1O,14%,34%,/,/,/,40%
N#Cc1nnn(-c2cc(Cl)cc(Cl)c2)c1N,11%,3%,19%,i,-5%,3%
CCCCCCC(=O)N(O)C1CC(=O)N(c2ccc(C)cc2)C1=O (stereo not given),16µM*,2%,0%,/,-1%,13%
COc1ccccc1C(c1nnnn1C(C)(C)C)N1CCN(C(=O)c2ccco2)CC1 (stereo not given),-36%,-6%,8%[2.35 µM],i,24%,9%[57.1 µM]
O=C1C=CC(=O)c2c(O)c(N3CCN(CCO)CC3)c(Cl)c(O)c21,18%,?,/,i,/,56µM*
COc1ncc2nc(-c3ccc(F)cc3)c(=O)n(Cc3cccs3)c2n1,/,/,3%,/,/,/
COc1ccc(CNc2nc(-c3ccccc3)nc3ccccc23)cc1OC,8%,1%,14µM*,i,8%,7%
O=C(Nc1nc(-c2ccc(Br)cc2)ns1)c1ccccc1F,15%,-4%,/,/,/,-3%
SMILES,TrxR1 inh,Pin1 inh,N370S GC mod,pAkt inh,AT treatment,TrxR1 substrate
CC(C)C[C@@H](CC(=O)N[C@@H](CCC(=O)O)CC(=O)O)NC(=O)[C@@H]1CCCC[C@H]1NC(=O)C[C@H](CCCN)NC(=O)C[C@H](Cc1ccccc1)NC(=O)[C@@H]1CNCC[C@H]1N,/,/,8%,/,/,/
Nc1ccccc1OC1=NS(=O)(=O)c2ccccc21,/,-8%,/,/,/,/
COc1ccc(NC(=O)CC2Sc3ncnn3C2=O)cc1 (stereo not given),1.6µM*,4%,-7%,i,3%,11%[57.1 µM]
N#Cc1cccc(-c2ccc3ncnc(NCCN4CCOCC4)c3c2)c1,/,/,-6%,/,/,/
COc1ccccc1Nc1nc(N)nc(CN2CCOCC2)n1,13%,2%,-11%,i,10%,9%
CC(C)COc1ccc(C(=O)OCCN2CCCCC2)cc1,1%,-7%,0%,i,-10%,0%
COc1ccc(-c2nc(CSCC(=O)N3CCN(c4cccc(C)c4C)CC3)c(C)o2)cc1OC,9%[57.1 µM],3%,/,/,/,3%[57.1 µM]
CCn1c(SCC(=O)c2ccc3c(c2)OCCO3)nnc1-c1ccco1,50µM*,1%,2%,i,3%,1%
O=C(C=Cc1cccnc1)c1ccccc1,28µM*,-1%,/,i,/,-7%
COc1cc2c(NC3CCN(C(C)C)CC3)nc(N3CCCN(C)CC3)nc2cc1OCCCN(C)C,?,/,/,/,/,72%
CC1CCN(C(=O)c2ccc(S(=O)(=O)Cc3cccc(F)c3)c([N+](=O)[O-])c2)CC1,?,-2%,1%,i,-9%,3%
O/N=C1\CCC\C1=C/c1ccco1,?,0%,-3%,i,3%,4%
COc1ccccc1OCC(=O)N/N=C/C=C/c1ccc([N+](=O)[O-])o1,7.1µM*,-4%,-6%,i,6%,-3%
Cc1ccc(/C=C/C(=O)Nc2ccc(S(N)(=O)=O)cc2)o1,5µM*,10%,-4%,i,-1%,4%[57.1 µM]
COc1ccc(N2CCN(CCCNC(=O)CN3CCN(Cc4ccccc4C)C3=O)CC2)cc1,2%,2%,7%,-111%*,-8%,4%
O=C(CC(=O)c1cc(Cl)ccc1O)c1ccccc1,-5%,2%,9%,i,16%,4%
COc1ccccc1N1CCN(c2cc(C)nc3c(-c4ccc(Cl)cc4)c(C)nn23)CC1,23%[57.1 µM],-4%,/,/,/,8%[57.1 µM]
CCC[n+]1c2ccccc2cc2ccccc21,-23%,-2%,?,i,40µM*,15%
CCOC(=O)c1c(C)sc2c1N(C(=O)CCl)c1cc(Cl)ccc1S2,5µM*,8%,25%,i,?,-2%

# Source: PubChem (National Center for Advancing Translational Sciences (NCATS))
